From PubChem BioAssay
Rows were chosen to be rich in hits. Some 4.7% of all compounds tested hit in one or more screens of this group.
D1 PAM: Potentiators of Human D1 Dopamine Receptor: qHTS; D(1A) dopamine receptor (Homo sapiens), P21728; HEK293 TREx D1 cells, calcium flux, dopamine EC20 potentiation; potentiation, % at 10 µM; hit rate 0.036% among 360,000; AID 504651, 2011; in the data active = potentiation above about 30%
Target sequence (P21728 whole entry, looked up): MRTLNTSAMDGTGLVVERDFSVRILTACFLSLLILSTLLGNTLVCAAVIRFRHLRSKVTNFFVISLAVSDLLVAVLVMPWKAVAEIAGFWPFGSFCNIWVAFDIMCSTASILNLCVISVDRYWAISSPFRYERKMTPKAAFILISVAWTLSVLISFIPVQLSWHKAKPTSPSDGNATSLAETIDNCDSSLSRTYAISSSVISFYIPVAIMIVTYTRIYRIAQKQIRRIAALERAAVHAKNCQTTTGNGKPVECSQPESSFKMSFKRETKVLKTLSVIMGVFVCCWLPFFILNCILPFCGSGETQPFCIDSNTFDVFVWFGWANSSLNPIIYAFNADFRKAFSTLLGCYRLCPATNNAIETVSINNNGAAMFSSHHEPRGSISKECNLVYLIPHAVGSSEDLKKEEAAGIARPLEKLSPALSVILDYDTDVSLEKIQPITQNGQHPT
D1 antagonist: Antagonist of Human D 1 Dopamine Receptor: qHTS; D(1A) dopamine receptor (Homo sapiens), P21728; HEK293 TREx D1 cells, calcium flux, dopamine EC80; hits give low values; activity change, negative = inhibition, % at 10 µM; hit rate 3.2% among 360,000; AID 504652, 2011; in the data active = activity change below about -30%
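Kinetic fluorescence of a calcium dye serves as the read-out. D1-expressing Hek293 Trex cells, induced overnight at 30 C, are exposed to compound for 180 s before an EC80 dopamine addition, then read 180 s further.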
TRHR enhancer: qHTS for Small Molecule Agonists and Allosteric Enhancers of Human TRH Receptor: Primary Screen for Enhancers | TRHR cells, fluo-8 calcium fluorescence, EC20 TRH enhancement | hit rate 0.66% among 360,000 | enhancement, % at 2 µM | AID 493056, 2011; in the data active = enhancement above about 30%
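TRHR-expressing cells loaded with fluo-8 calcium dye were read kinetically (ex 480/em 530) during compound addition, then stimulated with an EC20 of TRH (10 nM final). Enhancement of the Gq-mediated intracellular calcium response was scored.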
TRHR agonist: qHTS for Small Molecule Agonists and Allosteric Enhancers of Human TRH Receptor: Primary Screen for Agonists | Thyrotropin-releasing hormone receptor (Homo sapiens), P34981 | TRHR cells, calcium flux fluo-8, FDSS agonist mode | activation, % at 2 µM | hit rate 0.18% among 360,000 | AID 493084, 2011
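TRHR-expressing cells, plated overnight in medium with 10% serum, were loaded with fluo-8 calcium dye at room temperature. After a 10 s baseline, library compound was pin-added and calcium release was recorded kinetically (ex 480/em 530) as agonist response.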
D1 ag: Allosteric Agonists of the Human D1 Dopamine Receptor: qHTS; hit rate 1% among 360,000; HEK293 T-REx D1 cells, calcium flux, agonist mode; D(1A) dopamine receptor (Homo sapiens), P21728; activation, % at 2 µM
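Inducible HEK293 T-REx D1 cells, force-coupled to calcium signalling, were plated at 4000 cells/well with tetracycline and held overnight at 30 C. After no-wash calcium dye loading, compound-evoked calcium rise over 180 s flagged agonists.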
Numbers stand for hits; – = inactive. Rule as the data show it, unless noted: active = activation above about 30%; inactive = the rest.

SMILES | D1 PAM | D1 antagonist | TRHR enhancer | TRHR agonist | D1 ag
CCC(C)C(NC(=O)c1ccccc1NC(=O)c1ccco1)C(=O)NNC(=O)c1ccc(OC)cc1 (configuration not stated) | – | -63 | – | – | –
COc1ccc(-c2cc(C(=O)Nc3cc(OC)c(OC)c(OC)c3)no2)cc1OC | – | – | 38.8 | – | –
CCOc1ccccc1Nc1ncnc2c1cnn2-c1ccccc1 | – | – | – | – | –
COc1ccc2ccccc2c1CNC(C)c1ccccc1 (configuration not stated) | – | – | – | – | –
c1ccc(N2CCN(c3ncnc4[nH]ncc34)CC2)cc1 | – | -35 | – | – | –
Cc1c(Cl)cccc1-c1ccc(/C=C(\C#N)c2nc3ccccc3[nH]2)o1 | – | – | – | – | 58.3
COc1ccc(C(CC(=O)Nc2ccc(C)cn2)N2Cc3ccccc3C2=O)cc1OC (configuration not stated) | – | – | – | – | –
O=C(/C=C/c1ccc2c(c1)OCO2)c1ccco1 | – | – | – | – | –
Cc1c([S+](=O)([O-])N2CCN([S+](=O)([O-])c3c(F)cccc3F)CC2)sc2ccc(Cl)cc12 | – | -31 | – | – | –
O=C(N/N=C/c1ccco1)C1(O)c2ccccc2-c2ccccc21 | – | – | – | – | –
Cc1cc(NC(=O)CSc2nnc(NC(=O)C3CC(=O)N(c4ccccc4)C3)s2)no1 (configuration not stated) | – | -46.2 | – | – | –
CC1CCCC(NC(=O)COC(=O)c2ccccc2Sc2ccccc2C#N)C1C (configuration not stated) | – | – | 30 | – | –
COc1cc(NC(=O)CCc2c(C)nn(-c3ccc(N4CCCCC4)nn3)c2C)cc(OC)c1OC | – | – | – | – | –
COc1cccc(NC(=O)c2ccccc2-c2nc(-c3ccccc3)no2)c1 | – | – | – | – | –
Cc1cc(Cl)ccc1N=c1ssnc1Cl | – | – | – | – | 30
Cc1ccc(Nc2nnc(-c3ccc(C)c(S(=O)(=O)N4CCN(C)CC4)c3)c3ccccc23)c(C)c1 | – | -57 | – | – | –
CCOC(=O)/C=C/C(=O)Nc1ccc(Oc2ccccc2)cc1 | – | -36 | – | – | –
Cc1ccc(C)c(-n2c(-c3ccc(Br)cc3)csc2=NC(=O)c2ccccc2F)c1 | – | -42.0 | – | – | –
CSc1oc(-c2ccc(F)cc2)nc1S(=O)(=O)c1ccc(F)cc1 | – | – | – | – | –
COc1cccc(NC(=O)CN(Cc2ccccc2)S(=O)(=O)c2ccc3nc(C)sc3c2)c1 | – | -44.6 | – | – | –
COc1cccc(NC(=O)c2ccccc2-c2nc(-c3ccc(Cl)cc3)no2)c1 | – | -33 | – | – | –
O=C(CNS(=O)(=O)c1ccccc1)OCC(=O)c1ccc(F)cc1 | – | – | – | – | –
O=C(N/N=C\c1ccc(-c2ccccc2[N+](=O)[O-])o1)C1COc2cc3ccccc3cc2O1 (configuration not stated) | – | – | – | – | –
CCc1ccc2oc(-c3cccc(NC(=O)COc4ccccc4Cl)c3)nc2c1 | – | – | 43.3 | – | –
CCN(C(=O)c1nn(C)c2c1CSc1ccccc1-2)c1cccc(C)c1 | – | – | – | – | –
SMILES | D1 PAM | D1 antagonist | TRHR enhancer | TRHR agonist | D1 ag
COc1ccc(OC)c(Nc2nc(-c3cccs3)cs2)c1 | – | – | – | – | –
c1ccc(Nc2nc3ccccc3n3nnnc23)cc1 | – | -69 | – | – | –
CC(C)C1N(C(=O)CN2CCCC2)CCN1S(=O)(=O)c1ccccc1 (configuration not stated) | – | -45 | – | – | –
Clc1ccccc1CN1CCc2nc(N3CCN(c4ncccn4)CC3)ncc2C1 | – | – | – | – | –
Cc1ccccc1OCc1nnc(SCc2cc(=O)c3cccc(F)c3[nH]2)n1C | – | – | – | – | –
N#CC(c1ccc(Cl)cc1)c1ncc(C(F)(F)F)cc1Cl (configuration not stated) | – | -51.4 | – | – | –
Cc1ccc2oc(=O)n(Cc3ccc(OC(C)C)cc3)c2c1 | – | – | – | – | –
N#Cc1cc(C(=O)c2cc(F)ccc2O)cn(-c2nccs2)c1=O | – | – | – | 183.2 | 305.9
Cc1ccc(NC(=O)CCCN2C(=O)COc3ccc(C)cc32)c(Cl)c1 | – | – | – | – | –
CC(C)c1ccc(Nc2ncnc3c2nc2n3CCCC2)cc1 | – | – | – | – | –
O=C(CSc1nnnn1C1CC1)N1CCN(Cc2ccccc2F)CC1 | – | -34.4 | – | – | –
Cc1nc(Nc2ccccc2Cl)sc1C(=O)Nc1ccccc1 | – | – | – | – | –
O=C(CCCN=C1NS(=O)(=O)c2ccccc21)OCC(=O)c1ccccc1 | – | -30 | – | – | –
O=C(CNC(=S)N(Cc1ccc(F)cc1)C1CCCCC1)NCC1CCCO1 (configuration not stated) | – | – | – | – | –
Cc1cc(C)n(Cc2ccc(C(=O)Nc3cccc(Br)c3)o2)n1 | – | – | – | – | 38
COC(=O)NN=C1CCC(c2ccccc2)CC1 (configuration not stated) | – | – | – | – | –
NNC(=O)c1cc2sccc2s1 | – | -36 | – | – | –
Cn1ncc2c(N3CCN(c4ccccc4Cl)CC3)ncnc21 | – | – | – | – | –
Cc1cc(C)n(CC(O)COc2ccc(C(C)C)c(C)c2)n1 (configuration not stated) | – | – | 34 | – | –
CCc1ccccc1NC(=O)Cn1cc2c(n1)CCC(C)C2 (configuration not stated) | – | – | – | – | –
CCc1ccccc1NC(=O)c1cc2sc(Cl)cc2n1CC | – | – | – | – | –
Cc1onc(-c2ccccc2)c1C(=O)NNC(=S)NC(=O)c1ccc(Cl)cc1Cl | – | – | – | 35 | 308
COCCCNC(=O)CCc1c(C)nc2cc(-c3ccc(Cl)cc3)nn2c1C | – | -54 | – | – | –
CN(/N=C/c1ccc(-c2ccc([N+](=O)[O-])cc2)o1)c1ccccc1 | – | -67 | – | 37 | 234
COc1ccc(C(=O)NC2CC2)cc1OC1CCN(Cc2cc(C)c(C)cc2C)CC1 | – | -86 | – | – | –
O=C(c1ccc(Cl)cc1)N1CCN(c2ccnc3cc(Cl)ccc23)CC1 | – | -55.4 | – | – | –
